Several values for one entry are separate records, joined by “and”; a condition that tells them apart may be missing. Identical values can stand only once. Values without a mark were called inactive. Records with an inconclusive call do not appear. Entries that show only a call come without a potency. Activity calls are given as the source filed them. The call rests on the fitted dose curve; in most records, active means well fitted curve in the direction sought with a large enough effect; inconclusive means small, poorly fitted or top-dose-only effect, or another doubt; inactive means no such curve, though single readings can be large; an effect the other way counts as inactive or inconclusive.
Key:
[1] = qHTS for compounds that reverse cellular toxicity of Amyloid beta (A-beta) peptide in yeast: LOPAC Validation Assay (AID 720559)
Procedure, shortened: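 Yeast cells expressing toxic A-beta were combined with pinned compounds in growth medium and incubated 48 hr at 30 C. Growth was read as absorbance at 600 nm and normalized to DMSO and to an equimolar FeCl3/clioquinol positive control.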

[2] = qHTS for Activators of Parkin Expression: LOPAC Validation Assay (NLuc Reporter) (AID 720572)
Procedure, shortened: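 NLuc signal, read 10 min after reagent and following a prior FLuc read, is normalized to DMSO (0) and positive controls (100%). Cells: neuronal Parkin-promoter coincidence reporter line; compounds tested 7-point, 24 h, 37 C, 5% CO2.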

[3] = qHTS for Activators of Parkin Expression: LOPAC Validation Assay (FLuc Reporter) (AID 720573)
Procedure, shortened: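 Neuronal cell line stably carrying FLuc/NLuc coincidence reporter under Parkin promoter; cells plated 24 h, then compounds added in 7-point dose response for 24 h at 37 C. FLuc luminescence read; normalized to DMSO and positive control (100%).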

[4] = biological target: T1, Hexokinase-4 (Homo sapiens) + Glucokinase regulatory protein (Homo sapiens) (UniProt P35557+Q14397); assay: qHTS assay for inhibitors of recombinant human GCK-GKRP interaction: Diaphorase-coupled assay (AID 743205)
T1 sequence (P35557 whole entry, looked up): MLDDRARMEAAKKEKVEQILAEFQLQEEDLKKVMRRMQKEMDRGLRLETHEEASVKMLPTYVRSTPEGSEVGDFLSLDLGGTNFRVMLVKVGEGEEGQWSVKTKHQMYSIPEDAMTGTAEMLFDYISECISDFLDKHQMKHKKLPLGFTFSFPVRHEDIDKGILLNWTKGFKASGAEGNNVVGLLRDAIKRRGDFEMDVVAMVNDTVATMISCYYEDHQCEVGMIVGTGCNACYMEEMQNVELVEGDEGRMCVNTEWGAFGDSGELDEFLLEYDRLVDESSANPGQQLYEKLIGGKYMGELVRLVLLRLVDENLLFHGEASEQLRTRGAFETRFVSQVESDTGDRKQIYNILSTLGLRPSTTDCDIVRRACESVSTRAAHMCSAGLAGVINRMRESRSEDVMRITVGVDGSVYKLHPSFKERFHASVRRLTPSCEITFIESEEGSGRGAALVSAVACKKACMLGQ
T1 sequence (Q14397 whole entry, looked up): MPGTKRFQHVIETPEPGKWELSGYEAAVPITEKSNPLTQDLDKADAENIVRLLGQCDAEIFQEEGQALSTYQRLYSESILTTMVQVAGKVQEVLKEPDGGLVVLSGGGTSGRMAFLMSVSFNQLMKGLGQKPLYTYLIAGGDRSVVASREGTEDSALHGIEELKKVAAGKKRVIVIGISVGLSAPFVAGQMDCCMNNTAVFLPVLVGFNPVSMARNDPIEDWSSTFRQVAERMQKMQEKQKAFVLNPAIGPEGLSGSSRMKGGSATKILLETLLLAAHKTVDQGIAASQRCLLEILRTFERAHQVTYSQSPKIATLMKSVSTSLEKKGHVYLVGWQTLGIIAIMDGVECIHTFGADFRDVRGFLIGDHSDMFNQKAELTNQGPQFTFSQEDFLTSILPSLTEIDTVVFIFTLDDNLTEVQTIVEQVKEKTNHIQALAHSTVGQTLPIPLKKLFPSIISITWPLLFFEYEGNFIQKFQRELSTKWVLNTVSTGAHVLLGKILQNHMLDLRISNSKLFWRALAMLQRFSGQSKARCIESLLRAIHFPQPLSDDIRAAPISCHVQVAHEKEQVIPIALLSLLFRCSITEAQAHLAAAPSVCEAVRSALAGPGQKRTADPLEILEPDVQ
Procedure, shortened: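 GST-GCK (10 nM) with FLAG-GKRP (10 nM), 5 mM glucose and 0.4 mM ATP in pH 7.6 Hepes; compounds preincubated 20 min with substrate. G6PDH/diaphorase coupling converts resazurin to resorufin, read kinetically (ex 525/em 590 nm) for 30 min.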

[5] = biological target: T1, Hexokinase-4 (Homo sapiens) + Glucokinase regulatory protein (Homo sapiens); assay: qHTS assay for inhibitors of recombinant human GCK-GKRP interaction: ADP-Glo assay (AID 743206)
Procedure, shortened: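 Pin-transferred compounds meet a 15 nM GST-GCK/15 nM FLAG-GKRP/2 uM S6P mix (dispense concentrations). ATP is then added to 0.4 mM final with 5 mM glucose, and the reaction runs 60 min at room temperature. ADP is quantified luminescently.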

[6] = qHTS Assay for Identifying Gametocytocidal Compounds (AID 743244); further: potency means the concentration at half of the fitted maximal effect;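 on max response: actives lower the fluorescent signal which means gametocytes are killed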; details: P. falciparum 3D7 stage III-V gametocytes, alamarBlue, 72 h; max response: active compounds read low
Procedure, shortened: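 3D7 gametocytes, stages III–V, 20,000/well; cpd 72 h, 37 °C/5% CO2; + alamarBlue 24 h; fluor. Ex 525/Em 598.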

[7] = biological target: T1, Hexokinase-4 (Homo sapiens) + Glucokinase regulatory protein (Homo sapiens); assay: qHTS assay for inhibitors of recombinant human GCK-GKRP interaction: HTRF assay (AID 743207)
Procedure, shortened: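 GST-GCK and FLAG-GKRP (5 nM each) were combined with 2 uM S6P in pH 7.1 Hepes/MgCl2/KCl/DTT buffer, then compound and anti-FLAG XL665/anti-GST K antibodies were added. After 60 min at room temperature, HTRF 665/615 nm emission was read.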

In the case of `Cc1c(C(=O)c2cccc3ccccc23)c2cccc3c2n1[C@H](CN1CCOCC1)CO3`, the outcome [1] is reported as “inactive”, the outcome [2] is reported as “inactive” and the outcome [3] is reported as “inactive”. For the same compound, the outcome [4] was “inactive” and the outcome [5] was “inactive”.
With `Cc1ccc(Cl)c(O)c1` the max response [6] was -0.773%.
With `CNCCc1ccc(O)c(O)c1` the outcome [1] was “inactive”, the outcome [2] was “inactive” and the outcome [4] was “inactive”. The outcome [5] was “inactive” and the outcome [7] was “inactive”.
Work on `Oc1ccc2c3c1O[C@H]1[C@@H](O)C=C[C@H]4[C@@H](C2)NCC[C@@]341` yielded a max response [6] of 4.91%.
For `CCCN1CCC[C@H](c2cccc(O)c2)C1`, the outcome [1] was “inactive”, the outcome [2] was “inactive” and the outcome [3] was “inactive”. The outcome [4] was “inactive”, the outcome [5] was “inactive” and the outcome [7] was “inactive”. For the same compound, the max response [6] was -8.29% and 20.7%.
For `CN[C@@H]1C[C@@H](c2ccc(Cl)c(Cl)c2)c2ccccc21`, the outcome [1] was “inactive”, the outcome [2] was “inactive” and the outcome [4] was “inactive”. For the same compound, the outcome [5] was “inactive” and the outcome [7] was “inactive”.
With `CC(C)NCC(O)c1ccc([N+](=O)[O-])cc1` (stereo not drawn) the max response [6] was -16.1%.
With `CO[C@H]1C=CC=C(C)C(=O)NC2=CC(=O)C(NCCN(C)C)=C(C[C@@H](C)C[C@H](OC)[C@@H](O)[C@@H](C)C=C(C)[C@@H]1OC(N)=O)C2=O` the Potency [6] was 0.0469 µM (active).
For `O=C(Nc1cc(C(F)(F)F)cc(C(F)(F)F)c1)c1cc(Cl)ccc1O`, the Potency [6] was 7.43 µM (active).
With `C[C@@]12O[C@@H](C[C@]1(O)CO)n1c3ccccc3c3c4c(c5c6ccccc6n2c5c31)CNC4=O` the Potency [6] was 5.9 µM (active).
Work on `CN[C@@H](C)[C@H](O)c1ccccc1` yielded a max response [6] of -11.3%.
In the case of `O=C1C(I)=CC(=C(c2cc(I)c(O)c(I)c2)c2ccccc2C(=O)O)C=C1I`, the max response [6] is reported as 4.96% and 16.9%.
With `COCCn1c2c([n+](Cc3cnccn3)c1C)C(=O)c1ccccc1C2=O` the Potency [6] was 0.372 µM (active).
In the case of `O=[N+]([O-])c1ccc([As](=O)(O)O)cc1`, the Potency [6] is reported as 10 µM (active).
Compound `CC1(C)CC/C(=C/c2ccc(Cl)cc2)C1(O)Cn1cncn1` (stereo not drawn) has a max response [6] of -5.52%.
In the case of `NCc1cc(=O)[nH]o1`, the outcome [1] is reported as “inactive”, the outcome [2] is reported as “inactive” and the outcome [3] is reported as “inactive”. For the same compound, the outcome [4] was “inactive”, the outcome [5] was “inactive” and the outcome [7] was “inactive”. For the same compound, the max response [6] was 24.8%.
Compound `CN1CC[C@@H](c2c(O)cc(O)c3c(=O)cc(-c4ccccc4Cl)oc23)[C@@H](O)C1` has a max response [6] of 13.4%.
For `COC(=O)c1cncn1C(C)c1ccccc1` (stereo not drawn), the max response [6] was -7.45%.
With `CC[N+]1(CCOC(=O)C(O)(c2ccccc2)c2ccccc2)CCCCC1` the max response [6] was 2.2%.
In the case of `CC(C)(C)NC[C@H](O)c1ccc(O)cc1Cl`, the max response [6] is reported as 2.84%.
With `COc1ccc2c(c1)CC[C@H]1[C@@H]2CC[C@]2(C)[C@@H](NCCCCCCN3C(=O)C=CC3=O)CC[C@H]12` the Potency [6] was 9.35 µM (active).
With `O=C(O)Cc1cnc[nH]1` the outcome [1] was “inactive”, the outcome [2] was “inactive” and the outcome [4] was “inactive”. For the same compound, the outcome [5] was “inactive”, the outcome [7] was “inactive” and the max response [6] was 3.18%.
With `S=C(SSC(=S)N1CCCCC1)N1CCCCC1` the Potency [6] was 0.148 µM (active).
With `NCCc1c[nH]c2ccccc12` the outcome [1] was “inactive”, the outcome [2] was “inactive” and the outcome [4] was “inactive”. For the same compound, the outcome [5] was “inactive”, the outcome [7] was “inactive” and the max response [6] was 11%.

From PubChem BioAssay (NCATS)
